Only some compounds are listed: those with a hit (about 3.7% of all), similar ones and a draw of the others.
Nrf2 block = Nrf2 qHTS screen for inhibitors. 360,000 compounds, 2.1% hits. Potency, µM (highest dose often 46 µM), for inactives: at the highest dose activity change, negative = inhibition, usual class: inhibitors. A549 ARE-Fluc reporter, luciferase luminescence, 18-24 h; also: potency is read from the fitted curve at half-maximal effect; % is scaled to controls: 0 for no effect and ±100 for the full control effect; nearly all actives have a fitted effect of over 60% in size
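Reporter: ARE-Fluc in A549. Exposure: 18-24 h, 37 °C, 5% CO2, 5% FBS OPTI-MEM. Readouts: fluorescent cytotoxicity (CellTiter-Fluor), then luminescent Nrf2 signal after BugLite.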
miR-21 act = qHTS Assay for Modulators of miRNAs and/orActivators of miR-21; HeLa miR-21 FLuc reporter, luciferase, 48 h; Potency, µM (doses to about 38.3 µM), without a hit: top-dose activity change, positive = activation, usual class: activators; 340,000 tested, under 10 active;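 also: % of control where 0% means no effect; miR-21 action dims this reporter so a rising signal means less miR-21 action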
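Using DMEM plus 10% FBS, HeLa miR-21-FLuc cells are incubated with test compounds (final up to about 40uM) for 48 hours; firefly luciferase signal is then imaged following reagent-mediated lysis.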
Nrf2 activator = qHTS of Nrf2 Activators; Potency, µM (titrated, usually from 46.1 µM), for inactives: at the highest dose activation, most hits filed as activators; AREc32 ARE-luciferase reporter (MCF7-derived line), luminescence, 24 h; 410,000 compounds, 0.31% hits; also: potency is read from the fitted curve at half-maximal effect; % of control where 0% means no effect; nearly all actives have a fitted effect of over 65% in size
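For detection, Steady-Glo was added and plates sat 30 min at RT; before that, AREc32_Fluc cells grown overnight in OPTI-MEM/5% FBS had been treated with 23 nL compound for 24 hr at 37 deg C.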
A549 viability = Nrf2 qHTS screen for inhibitors: counterscreen for cytotoxicity. Potency, µM (highest dose often 46 µM), for inactives: top-dose activity change, negative = cytotoxicity, usual class: inhibitors. 390,000 compounds, 0.16% hits. A549 ARE-Fluc cells, CellTiter-Fluor viability, 18-24 h; also: potency is read from the fitted curve at half-maximal effect; % is scaled to controls: 0 for no effect and ±100 for the full control effect
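A549 ARE-Fluc cells in 5% FBS OPTI-MEM, 5000 cells/well, rested 2 h then exposed to compounds in concentration-response for 18-24 h at 37 °C. Viability by CellTiter-Fluor fluorescence (Ex 405/Em 525) after 30 min; luciferase luminescence (BugLite, 15 min, RT) read afterwards.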
TCR act = Activators of T cell receptors: qHTS campaign | AID 504894, 2011 | primary human leukocytes, anti-CD3, IL-2 HTRF, 48 h | 330,000 tested, under 10 active | Potency, µM (top dose mostly 9.22 µM), for inactives: top-dose activation of IL-2 secretion, usual class: activators; also: % of control where 0% means no effect
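1) Mix primary human leukocytes, a-CD3 beads and compound. 2) Incubate 48 hr. 3) Add HTRF IL-2 reagents (a-IL-2-K, a-IL-2-d2).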
ClpP mod = qHTS Assay for Activators of ClpP. ATP-dependent Clp protease proteolytic subunit (Bacillus subtilis (strain 168)), P80244. purified B. subtilis ClpP, FRET peptide cleavage, 20 min. Potency, µM (titrated, usually from 57.5 µM), inactives show at the highest dose activity change, negative = active. 340,000 compounds, 1.9% hits; active = well fitted falling curve with a large enough effect; inconclusive = small, poorly fitted or top-dose-only effect; inactive = no such curve, though single readings can be large or run the other way; also: potency is read from the fitted curve at half-maximal effect; the source files actives as falling curves though it sought activators and does not explain the sign; nearly all actives have a fitted effect of over 65% in size
Target sequence (P80244 whole entry, looked up): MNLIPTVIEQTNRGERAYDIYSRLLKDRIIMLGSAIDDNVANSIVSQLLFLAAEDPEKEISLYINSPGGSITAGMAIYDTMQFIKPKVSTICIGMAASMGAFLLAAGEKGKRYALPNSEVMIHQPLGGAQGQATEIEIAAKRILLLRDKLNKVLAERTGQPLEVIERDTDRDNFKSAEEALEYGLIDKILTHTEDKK
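Buffer: 100 mM Tris/HCl pH8, 100 mM KCl, 0.05% low protease BSA, 2.5% glycerol, 0.01% Tween-20. ClpP 10 microg/mL final; 20 min RT; delta FRET normalized to ADEP and DMSO controls.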
* hit, by the source's call; [ ] = another dose, or the depositor's remark. Unless noted, calls follow the shape of the dose curve; as a rule, active = well fitted curve in the direction sought with a large enough effect; inconclusive = small, poorly fitted or top-dose-only effect, or another doubt; inactive = no such curve, though single readings can be large; an effect the other way counts as inactive or inconclusive.

For CCOc1cc(S(=O)(=O)N2CCN(C(=O)c3ccco3)CC2)ccc1F the results were Nrf2 block -16%, miR-21 act -3%, Nrf2 activator 3%, A549 viability 12% and ClpP mod -2%.
`O=C(COc1ccc(Cl)cc1Cl)N/N=C/CCc1ccccc1` gave Nrf2 block 6%, miR-21 act -3%, Nrf2 activator 0%, A549 viability 2%, TCR act 8% and ClpP mod -2%.
`CCOC(=O)c1cccc(NC(=O)NCc2cccn2Cc2ccccc2)c1` gave Nrf2 block inconclusive, miR-21 act 8%, Nrf2 activator 4%, A549 viability 2% and ClpP mod 7%.
COc1ccc(-c2cc3ccccc3n2CC(O)CNCCO)cc1 (stereo unspecified) was read as Nrf2 block 3%, miR-21 act -1%, Nrf2 activator 4%, A549 viability 12%, TCR act -3% and ClpP mod 11µM*.
Screening CCCCNC(=O)c1c(O)c2cccc3c2n(c1=O)CCC3 returned Nrf2 block -8%, miR-21 act -8%, Nrf2 activator 0%, A549 viability -2%, TCR act -4% and ClpP mod 11µM*.
Screening Cc1ncc(N=Nc2ccccc2)c(-c2ccccc2)n1 returned Nrf2 block -2%, miR-21 act -8%, Nrf2 activator 4µM*, A549 viability -1%, TCR act -3% and ClpP mod -1%.
CSc1c(C#N)c(N)c(C#N)c2c1COC(C)(C)C2 was read as Nrf2 block -30%, miR-21 act -95%, Nrf2 activator 1%, A549 viability 4%, TCR act 2%[46.1 µM] and ClpP mod 14µM*.
`O=[N+]([O-])c1cccc(-c2nnc(-c3ccccc3F)o2)c1` gave Nrf2 block inconclusive, miR-21 act -51%, Nrf2 activator 13µM*, A549 viability -3%, TCR act 3% and ClpP mod -1%.
Screening CC1=NNC(=O)/C1=C\c1cn(-c2ccccc2)nc1-c1ccc(Cl)cc1 returned Nrf2 block 13µM*, miR-21 act -29%, Nrf2 activator inconclusive, A549 viability 21µM*, TCR act 3% and ClpP mod -3%.
`Cc1onc(-c2c(Cl)cccc2Cl)c1C(=O)NCCc1ccncc1` gave Nrf2 block -9%, miR-21 act -4%, Nrf2 activator -1%, A549 viability 1%, TCR act 1% and ClpP mod -2%.
For Cc1cc(C)n2nc(SCC(=O)c3cc(C)n(CC4CCCO4)c3C)nc2n1 (stereo unspecified) the results were Nrf2 block 10µM*, miR-21 act -1%, Nrf2 activator 2%, A549 viability -5% and TCR act 2%.
Cc1ncc(S(=O)(=O)c2ccccc2)c(-c2ccccc2)n1 was read as Nrf2 block -2%, miR-21 act -2%, Nrf2 activator 0%, A549 viability 1%, TCR act -7% and ClpP mod 1%.
Screening Cc1sc(NC(=O)c2ccc(F)cc2)c(CN2CCCCCC2)c1C returned Nrf2 block 17%, miR-21 act -58%, Nrf2 activator 13µM*, A549 viability -10%, TCR act 0%[46.1 µM] and ClpP mod 3%.
COc1cc2c(cc1OC)C1=NC(=O)CN1C(SCc1ccccc1C)=N2 was read as Nrf2 block 9.2µM*, miR-21 act -6%, Nrf2 activator 1%, A549 viability -15%, TCR act -4% and ClpP mod 18µM*.
COc1ccc(NC(=O)NCc2cccnc2)c(OC)c1 was read as Nrf2 block -3%, miR-21 act 6%, Nrf2 activator 0%, A549 viability 7%, TCR act -7% and ClpP mod -1%.
Screening COc1cccc2c1cc1c(=O)n(CC(=O)NC3CCCCC3)nc(C)n12 returned Nrf2 block 0%, miR-21 act 0%, Nrf2 activator -1%, A549 viability 10%, TCR act -4% and ClpP mod 32µM*.

Screening data (PubChem)
